Consider 94 compounds from PubChem BioAssay AID588727 (Southern Research Specialized Biocontainment Screening …, 2011).

A short description of the assay: inhibitors of VEEV TC-83 cytopathic effect, confirmation, Vero cells (AID 588727). The conditions noted are these: VEEV TC-83 cytopathic effect inhibition, at 20 µM. Background: Cytopathic effects are the visible damage that an infection or toxin causes in cultured cells.
[1] abbreviates: stronger effect = higher value unless noted.

Hit rate of the full screen: of about 350,000 compounds, about 450 (0.13%) were called active. The rule behind the calls is not given here. A selection follows. Results with a measured potency or affinity are listed apart.

Usually inhibition stands for the relative decrease from the control value, in per cent. On to `O=C(Nc1cccc2ccccc12)N(c1ccccc1)c1ccccc1`, for which the inhibition entry under setting [1] was “inactive”.

As to `Cc1ccnc(NS(=O)(=O)c2ccc(NC(=O)c3ccc(C)o3)cc2)n1`, the inhibition under setting [1] was 0.84% (inactive).

`Cc1sc2nc(CN(Cc3cccs3)C(=O)NC3CCCCC3)[nH]c(=O)c2c1C`: under setting [1], the inhibition is 6.2% (inactive).

As for `CC[C@@H](C)[C@H](CNC)NC[C@@H](Cc1cccc2ccccc12)NCCc1cccc(C(F)(F)F)c1`, under setting [1], the inhibition was 0% [measured here: 10K pilot screen inhibition, stronger effect = higher value] and the outcome was inactive.

For the compound `CNC[C@H](Cc1ccccc1)NC[C@@H](Cc1cccc2ccccc12)NCCc1ccc(C)cc1`, the inhibition entry under setting [1] is “inactive”.

Consider `COc1ccc(/C=N\NC(=O)c2ccccc2OC)cc1COc1ccccc1C`, for which the inhibition under setting [1] is 10.1% (inactive).

Regarding `Cc1ccc(-c2nc(SC(C)C(=O)c3c(N)n(C)c(=O)n(C)c3=O)n[nH]2)cc1` (stereo unspecified), under setting [1], the inhibition was 10.2% (inactive).

For `CCC(=O)N1c2ccc(S(=O)(=O)CCC(=O)NCc3cccs3)cc2CC1C` (stereo unspecified), under setting [1], the inhibition is 1.31% (inactive).

For the compound `O=C(NCC(Cl)c1ccc2ccccc2c1)c1c(F)cccc1F` (stereo unspecified), under setting [1], the inhibition entry is “inactive”.

As for `Cc1cc(-c2nnc(SCC(=O)Nc3ccccc3C(F)(F)F)n2N)n[nH]1`, the inhibition under setting [1] is 1.16% (inactive).

`COc1cc(CNCCSc2nnnn2C)cc(Br)c1OCc1ccccc1F`: under setting [1], the inhibition entry is “inactive”.

With `COc1ccc(/C=C/C(=O)c2ccccc2O)cc1CN1CCOCC1`, under setting [1], the inhibition was 6.83% (inactive).

For `COc1ccc(/C=C/C(=O)c2ccc3ccccc3c2O)cc1CN1CCOCC1`, under setting [1], the inhibition is 2% (inactive).

`COc1ccc(C(=O)/C=C/c2ccc(OC)c(Cn3nnc4ccccc43)c2)cc1`: the inhibition under setting [1] is 30.9% (inactive).

In the case of `COc1ccc(/C=C/C(=O)C23CC4CC(CC(C4)C2)C3)cc1CN1CCOCC1`, the inhibition under setting [1] is 6.32% (inactive).

Consider `CCC1(C)NC(=O)N(CC(=O)NCC(=O)Nc2c(C)cc(C)cc2C)C1=O` (stereo unspecified), for which the inhibition result under setting [1] is “inactive”.

`O=C(CSc1ncnc2c1cnn2-c1ccccc1)NC1CCCC1`: the inhibition under setting [1] was 4.66% (inactive).

Take `Cc1nn(-c2ccccn2)c2nc(-c3cccs3)cc(C(=O)NCc3ccco3)c12`: under setting [1], the inhibition is 8.96% (inactive).

Take `CCC(=O)N1CCc2cc(S(=O)(=O)N3CCN(c4ccccc4)CC3)ccc21`: the inhibition under setting [1] is 0.73% (inactive).

As for `CC(C)[C@H](NS(=O)(=O)c1ccccc1)C(=O)OCC(=O)Nc1cccc(S(N)(=O)=O)c1`, under setting [1], the inhibition was 3.51% (inactive).

For the compound `CS(=O)(=O)N1CCN(c2ccc([N+](=O)[O-])c(NCCN3CCOCC3)c2)CC1`, under setting [1], the inhibition is 0.31% (inactive).

`COc1ccc(Nc2ncccc2C(=O)O)cc1`: the inhibition result under setting [1] is “inactive”.

As for `CC(C)c1ccc(Nc2ncccc2C(=O)O)cc1`, the inhibition under setting [1] was 7.46% (inactive).

For `CC[C@@]1(C(=O)OC)N[C@H](CN(C)C(=O)Nc2ccc(OC)cc2)[C@@H]2C(=O)N(C)C(=O)[C@@H]21`, the inhibition result under setting [1] was “inactive”.

For `COc1ccc(C(=O)CCC(=O)Nc2cccnc2)cc1`, the inhibition under setting [1] was 1.27% (inactive).

Consider `COc1ccc(Nc2c(-c3ccc(C)cc3)nc3cnccn23)cc1`, for which, under setting [1], the inhibition is 2.6% (inactive).

For the compound `CCOC(=O)C1CCCN(c2nnnn2-c2ccccc2)C1` (stereo unspecified), under setting [1], the inhibition is 0.53% (inactive).

In the case of `O=C(CSc1nnc(-c2ccco2)o1)Nc1cccc([N+](=O)[O-])c1`, the inhibition under setting [1] was 1.81% (inactive).

Take `O=C(Oc1ccc2ccccc2c1Cl)N1CCCC1`: the inhibition under setting [1] is 35.1% (inactive).

Turning to `O=C(Oc1ccc2ccccc2c1Cl)N1CCCCCC1`, the inhibition under setting [1] was 2.11% (inactive).

With `CN1CCN(C(=O)CCc2nc3ccccc3c(=O)[nH]2)CC1`, the inhibition under setting [1] was 5.24% (inactive).

On to `CN(C)C(CNC(=O)CN1C(=O)NC2(CCCC2)C1=O)c1ccccc1` (stereo unspecified), for which the inhibition under setting [1] is 1.45% (inactive).

With `CCOc1ccc(/C=N/NC(=O)c2ccc(O)cc2)cc1CN1CC2CC(C1)c1cccc(=O)n1C2` (stereo unspecified), the inhibition under setting [1] was 1.76% (inactive).

With `CCc1c(C)sc(NC(=O)c2cccs2)c1C(N)=O`, the inhibition under setting [1] is 0.91% (inactive).

Regarding `CCc1c(C)sc(NC(=O)C2CCCCC2C(=O)O)c1C(N)=O` (stereo unspecified), the inhibition result under setting [1] is “inactive”.

For `O=C(O)CSc1nnc(Cc2ccccc2)n1-c1ccccc1`, the inhibition (stronger effect = higher value) was 4.71% (inactive) and the inhibition (measured here: 10K pilot screen inhibition, stronger effect = higher value) was found to be 0.6%.

In the case of `COc1ccc(Cl)cc1NC(=O)C(C)N(C)Cc1cccc(Cl)c1Cl` (stereo unspecified), the inhibition under setting [1] is 0.94% (inactive).

In the case of `COc1ccc(C2/C(=C(\O)c3cc(C)ccc3C)C(=O)C(=O)N2CCN(C)C)cc1OC` (stereo unspecified), under setting [1], the inhibition was 0.58% (inactive).

As to `O=C(O)CCC(=O)N1CCCC1`, under setting [1], the inhibition was 0.36% (inactive).

For the compound `Nc1ccn([C@H]2CS[C@@H](CO)O2)c(=O)n1`, the inhibition under setting [1] is 1.18% (inactive).

Regarding `CCc1cccc2c(SC(C)C(=O)NCC3CCCO3)nc(-c3ccccc3)nc12` (stereo unspecified), the inhibition under setting [1] is 0.17% (inactive).

As for `CC(Sc1ncnc2sc(-c3ccccc3)cc12)C(=O)NCC1CCCO1` (stereo unspecified), the inhibition under setting [1] was 12.6% (inactive).

Consider `Cc1cccc(NC(=O)NNC(=O)c2sccc2-n2cccc2)c1`, for which the inhibition under setting [1] is 2.59% (inactive).

In the case of `O=C(/C=C/c1ccccc1Cl)c1ccc(O)cc1`, under setting [1], the inhibition was 12.4% (inactive).

Regarding `O=C(/C=C/c1c(F)cccc1Cl)Nc1ncccn1`, the inhibition under setting [1] is 7.45% (inactive).

In the case of `CCCCn1c(N)c(N(Cc2ccccc2OC)C(=O)CCSC)c(=O)[nH]c1=O`, the inhibition under setting [1] was 2% (inactive).

On to `Cc1nn(C)cc1/C=N/NC(=S)Nc1ccc(Cl)cc1Cl`, for which the inhibition under setting [1] is 1.88% (inactive).

`Clc1cccc(-c2noc3ncnc(Nc4ccc5c(c4)OCO5)c23)c1`: the inhibition under setting [1] is 1.3% (inactive).

Take `O=C(Nc1ccc(N2CCCC2)c(Cl)c1)c1cccnc1`: the inhibition under setting [1] was 9.45% (inactive).

Regarding `O=C(Nc1ccc(N2CCOCC2)c(Cl)c1)c1cccnc1`, under setting [1], the inhibition was 1.94% (inactive).

As for `O=C(Nc1ccc(Cl)cc1)c1nc[nH]c1C(=O)NCCN(CCNC(=O)c1[nH]cnc1C(=O)Nc1ccc(Cl)cc1)CCNC(=O)c1[nH]cnc1C(=O)Nc1ccc(Cl)cc1`, the inhibition under setting [1] was 0.19% (inactive).

With `CCCN1C(=O)c2ccccc2NC1c1ccc(OC)cc1OC` (stereo unspecified), the inhibition result under setting [1] was “inactive”.

For the compound `CCCN1C(=O)c2ccccc2NC1c1cc(OC)c(OC)c(OC)c1` (stereo unspecified), the inhibition entry under setting [1] was “inactive”.

Turning to `CCOC(=O)c1c(-c2ccccc2)oc2cc(CN(C)C)c(O)c(CN(C)C)c12`, the inhibition under setting [1] is 2.26% (inactive).

In the case of `CC1(C)Cc2[nH]c3ccccc3c2C(C)(C)N1`, the inhibition under setting [1] is 0.1% (inactive).

On to `Cc1cccn2cc(COc3cccc([N+](=O)[O-])c3)nc12`, for which the inhibition under setting [1] is 2.58% (inactive).

`Cc1cccn2cc(-c3ccccc3)nc12`: the inhibition under setting [1] was 5.4% (inactive).

Regarding `Cc1ccc(S(=O)(=O)Oc2ccc(N3C(=O)C4C5CCC(C5)C4C3=O)cc2)cc1` (stereo unspecified), the inhibition under setting [1] was 2.05% (inactive).

For the compound `Cc1ccc2oc(=O)c3cnn(CC(=O)N4CCN(c5ccccc5)CC4)c3c2c1`, the inhibition under setting [1] was 10.3% (inactive).

As to `Cc1ccc2[nH]c3c(=O)n(CC(=O)Nc4ccccc4N4CCN(C)CC4)ncc3c2c1`, under setting [1], the inhibition was 0.06% (inactive).

For the compound `COc1ccc(C)cc1NC(=O)CCN1CCN(C/C=C/c2ccccc2)CC1`, the inhibition result under setting [1] is “inactive”.

For `C[N+]1=C2CCCCCN2C(O)(c2ccccc2)C1` (stereo unspecified), the inhibition result under setting [1] is “inactive”.

Consider `OC1(c2cccs2)CN(c2ccc(Cl)cc2)C2=[N+]1CCCS2` (stereo unspecified), for which the inhibition under setting [1] is 0.66% (inactive).

In the case of `CCc1ccc(N2CC(O)(c3cccs3)[N+]3=C2SCCC3)cc1` (stereo unspecified), the inhibition under setting [1] is 3.66% (inactive).

With `Cc1ccccc1N1CC(O)(c2cccs2)[N+]2=C1CCCC2` (stereo unspecified), the inhibition under setting [1] was 1.35% (inactive).

Regarding `COc1ccc2oc(C(=O)NCC3CCCO3)c(C)c2c1` (stereo unspecified), the inhibition under setting [1] is 5.81% (inactive).

As to `COc1ccc(CCNC(=O)CSc2nccc(=O)[nH]2)cc1OC`, the inhibition entry under setting [1] is “inactive”.

With `COc1ccccc1N/N=C(\C#N)C(=N)N1CCOCC1`, the inhibition under setting [1] is 1.39% (inactive).

Turning to `COc1ccc(Nc2cc(C(=O)NCCCN3CCN(C)CC3)c3ccccc3n2)cc1`, the inhibition under setting [1] was 0.57% (inactive).

Consider `COc1ccc(Nc2cc(C(=O)NCCCN3CCN(C)CC3)c3ccccc3n2)cc1OC`, for which the inhibition under setting [1] is 0.68% (inactive).

With `O=C(NCc1ccccc1Cl)C(=O)NCC(c1ccco1)N1CCOCC1` (stereo unspecified), the inhibition entry under setting [1] was “inactive”.

In the case of `Cc1c(NC(=O)CSCc2ccccc2)cccc1C(=O)O`, the inhibition under setting [1] is 0.57% (inactive).

With `Cc1ccc(CSCC(=O)Nc2ccccc2F)cc1`, the inhibition under setting [1] is 1.09% (inactive).

As to `COCCCNC(=S)NCCc1ccc(F)cc1`, the inhibition under setting [1] was 0.69% (inactive).

In the case of `COc1ccc(NCC(=O)N/N=C2\CCCC(C)C2)cc1` (stereo unspecified), the inhibition under setting [1] is 0.09% (inactive).

`C=CCN=c1scc(-c2ccc(F)cc2)n1/N=C/c1ccccn1`: the inhibition under setting [1] is 7.98% (inactive).

On to `C=CCN=c1scc(-c2ccccc2)n1/N=C/c1ccccn1`, for which the inhibition under setting [1] is 12% (inactive).

Consider `CC(=O)OCC1OC(n2cc(F)c(=O)[nH]c2=O)C(OC(C)=O)C1OC(C)=O` (stereo unspecified), for which the inhibition under setting [1] was 5.22% (inactive).

On to `C[C@H]1O[C@@H](n2cc(F)c(=O)[nH]c2=O)[C@H](O)[C@@H]1O`, for which the inhibition under setting [1] was 6.89% (inactive).

Take `Cc1ccnc(NC(=O)CCC(=O)N(CC(=O)NCc2ccc(F)cc2)CC2CCCO2)c1` (stereo unspecified): the inhibition under setting [1] was 0.42% (inactive).

In the case of `COc1ccccc1-c1cn[nH]c1-c1ccc(OCc2ccc(F)cc2)cc1O`, the inhibition under setting [1] is 3.76% (inactive).

Regarding `OCCOCCNc1ncnc2c1c(-c1ccccc1)cn2-c1ccccc1`, the inhibition under setting [1] is 10.9% (inactive).

With `c1ccc(-c2cn(-c3ccccc3)c3ncnc(NCCCN4CCOCC4)c23)cc1`, under setting [1], the inhibition is 9.07% (inactive).

On to `COc1ccc(NC(=O)CN2CCCCC2)cc1S(=O)(=O)N1CCCCC1`, for which the inhibition under setting [1] is 0.88% (inactive).

Consider `NC(=O)CC(NC(=O)Cc1cccc2ccccc12)c1ccc(NCc2ccc(F)c(F)c2)c([N+](=O)[O-])c1` (stereo unspecified), for which the inhibition under setting [1] is 0.49% (inactive).

Regarding `CNC(=O)/C(C#N)=C/c1cn(CC(=O)OC)c2ccccc12`, the inhibition under setting [1] is 0.69% (inactive).

Consider `COc1ccc(OC)c2[nH]c(C(=O)N3CCC(C(=O)O)CC3)cc12`, for which the inhibition under setting [1] was 0.69% (inactive).

`COc1cc2cc(C(=O)O)[nH]c2c(OC)c1OC`: the inhibition under setting [1] was 0.1% (inactive).

With `COC(=O)c1cc(S(=O)(=O)N2CCN(c3ccc([N+](=O)[O-])cc3)CC2)c[nH]1`, the inhibition under setting [1] was 3.14% (inactive).

As for `O=S(=O)(/C=C/c1ccccc1)Oc1ccccc1`, the inhibition result under setting [1] was “inactive”.

Turning to `Cc1c(C)n(CCCN(C)C)c2ncnc(Nc3ccccc3)c12`, the inhibition under setting [1] was 1.72% (inactive).

Regarding `COc1ccccc1Nc1ncnc2c1c(C)c(C)n2CCO`, the inhibition under setting [1] was 0.65% (inactive).

Consider `CCOc1ccc(NC(=O)CN(C)C(=O)CCC2CCCCC2)cc1OCC`, for which the inhibition under setting [1] was 2.6% (inactive).

Take `NNc1nc(-c2ccccc2Cl)c2cc(Br)ccc2n1`: the inhibition under setting [1] is 1.08% (inactive).
